TDP1 cell CPT – DT40-hTDP1 cell growth loss with CPT. Potency, µM (top dose mostly 46.2 µM), without a hit: top-dose activity change, negative = growth inhibition, usual class: inhibitors. hit rate 12% among 420,000. AID 686979. chicken DT40 Tdp1-/-;hTDP1 cells + 20 nM CPT, ATP luminescence, 48 h; further: potency means the concentration at half of the fitted maximal effect; on the % scale 0 is the no-effect control and ±100 the full control effect; nearly all actives have a fitted effect of over 55% in size
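Cell growth measured by CellTiter-Glo luminescence after a minimum 48 h, 37 C compound exposure with 20 nM CPT in Tdp1-knockout DT40 cells stably expressing hTDP1, seeded 400/well; qHTS titration format.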
DT40 TDP1 no CPT – qHTS for Inhibitors of human tyrosyl-DNA phosphodiesterase 1 (TDP1): qHTS in cells in absence of CPT. DT40 Tdp1-/- hTDP1 cells, no CPT, ATP luminescence, 48 h. Potency, µM (titrated, usually from 46.2 µM), inactives show at the highest dose activity change, negative = growth inhibition, most hits filed as inhibitors. hit rate 15% among 420,000. AID 686978, 2013; further: potency means the concentration at half of the fitted maximal effect; on the % scale 0 is the no-effect control and ±100 the full control effect; nearly all actives have a fitted effect of over 55% in size
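DT40 Tdp1-/-;hTDP1 cells, no CPT (DMSO vehicle only), 400 cells/well; compounds pin-transferred; ≥48 hr, 37 °C; CellTiter-Glo 30 min RT dark, luminescence read.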
IL1B secr inh – inflammasome signaling inhibition, IL-1 beta readout. activity change, % at 57.5 µM. THP-1 LPS/ATP IL-1B secretion, AlphaLISA, 16 h; hits give low values. hit rate 4.7% among 360,000; in the data active means activity change below about -50%; inconclusive means mostly about -30% to -49%; further: on the % scale 0 is the no-effect control and ±100 the full control effect
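Secreted IL-1B measured by AlphaLISA bead assay after 16 h compound exposure of THP-1 cells; compounds (final up to 57.5 uM) added 1 h before LPS (250 ng/mL) and ATP (1.25 mM) stimulation; lower signal means less secretion.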
D3 antag – antagonists of human D3 dopamine receptor; P35462; D3R cells, DiscoveRx beta-arrestin luminescence, antagonist mode; hits give low values; max response, negative = inhibition, %; hit rate 2.5% among 360,000; AID 652054; in the data active means max response below about -50%; inconclusive means no clear call, values can overlap the other calls; further: on the % scale 0 is the no-effect control and ±100 the full control effect
Target sequence (P35462 whole entry, looked up): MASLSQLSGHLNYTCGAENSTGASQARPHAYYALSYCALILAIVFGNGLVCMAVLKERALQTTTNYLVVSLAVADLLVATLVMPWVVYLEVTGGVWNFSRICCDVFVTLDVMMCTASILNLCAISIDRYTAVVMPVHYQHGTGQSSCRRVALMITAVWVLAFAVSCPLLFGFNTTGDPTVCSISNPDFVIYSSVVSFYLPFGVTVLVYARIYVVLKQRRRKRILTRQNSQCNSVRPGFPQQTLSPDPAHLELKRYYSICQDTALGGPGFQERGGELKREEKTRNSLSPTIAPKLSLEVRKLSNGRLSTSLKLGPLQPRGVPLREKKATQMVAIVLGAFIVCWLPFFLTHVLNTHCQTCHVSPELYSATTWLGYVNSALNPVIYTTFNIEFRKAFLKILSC
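Cells expressing the human receptor were seeded at 1500 cells/well, incubated overnight at 37 degrees C in 5% CO2, then exposed to library compounds with dopamine controls for 90 minutes at 37 degrees C before luminescent detection.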
DRD3 agonist – activates the human D3 dopamine receptor; P35462; hit rate 0.58% among 410,000; D3R DiscoveRx beta-arrestin cells, luminescence, 90 min; max activation, %; in the data active means max activation above about 30%; further: 0% is about no effect
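Agonist mode: compounds and dopamine controls were applied to plated cells for 90 min at 37 degrees C after an overnight attachment at 1500 cells/well. Luminescent read-out followed 30 - 60 minutes at room temperature with DiscoveRx detection reagent.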
ClpP mod – qHTS Assay for Activators of ClpP; ATP-dependent Clp protease proteolytic subunit (Bacillus subtilis (strain 168)), P80244; purified B. subtilis ClpP, FRET peptide cleavage, 20 min; Potency, µM (series often up to 57.5 µM), for the others: top-dose activity change, negative = active; hit rate 1.9% among 340,000; AID 651965, 2013; active means well fitted falling curve with a large enough effect; inconclusive means small, poorly fitted or top-dose-only effect; inactive means no such curve, though single readings can be large or run the other way; further: potency means the concentration at half of the fitted maximal effect; the source files actives as falling curves though it sought activators and does not explain the sign; nearly all actives have a fitted effect of over 65% in size
Target sequence (P80244 whole entry, looked up): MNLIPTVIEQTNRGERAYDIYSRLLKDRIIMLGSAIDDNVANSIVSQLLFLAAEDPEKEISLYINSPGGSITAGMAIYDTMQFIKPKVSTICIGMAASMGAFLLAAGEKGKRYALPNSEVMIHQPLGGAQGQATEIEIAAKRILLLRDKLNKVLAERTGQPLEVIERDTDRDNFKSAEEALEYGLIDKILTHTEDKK
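Purified B. subtilis ClpP, 10 microg/mL final in Tris/HCl pH8 with KCl, BSA, glycerol and Tween-20, cleaved an Abz/nitrotyrosine-quenched decapeptide. Fluorescence (ex 320, em 430) was read at 0 and 20 min at room temperature. Delta was normalized to 5.8 microM ADEP and DMSO/no-enzyme controls.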
Starred values were filed as active, the others as inactive; u = inconclusive; x = not tested or not shown; [ ] = another dose, or the depositor's remark. Hits are enriched below; roughly 21% of the tested compounds scored in any of these assays. Unless noted, the call rests on the fitted dose curve; in most records, active means well fitted inhibition curve with a large enough effect; inconclusive means small, poorly fitted or top-dose-only effect; inactive means flat fitted curve, though single readings scatter.

SMILES	TDP1 cell CPT	DT40 TDP1 no CPT	IL1B secr inh	D3 antag	DRD3 agonist	ClpP mod
CC(NS(=O)(=O)c1ccc2ccccc2c1)c1ccccn1 (configuration not stated)	1%	-3%	-15	-2	-4	-9%
COc1ccccc1CC(=O)Nc1ccc(O)cc1C(=O)O	-16%	-2%	10	8	-1	18µM*
N#Cc1nc(-c2ccc(OCc3ccc(Cl)cc3)cc2)oc1N1CCCCC1	-24%	u	x	x	x	4%
COc1ccc(S(=O)(=O)N2CCCCC2)cc1NC(=O)CNc1ccccc1C(C)=O	23µM*	u	19	3	9	-10%
O=C(NCc1ccccc1C(F)(F)F)c1cccc2c1C(=O)c1ccc(N3CCOCC3)cc1S2(=O)=O	-24%	-14%	13	73	38*	1%
Cc1ccccc1NC(=O)CSC1=Nc2ccccc2C2=NC(CCC(=O)NCc3ccccc3)C(=O)N12 (configuration not stated)	-26%	u	x	x	6	u
Cc1cccc(C)c1NC(=O)C(c1ccccc1OC(F)(F)F)N1CCN(c2ccc(F)cc2)CC1 (configuration not stated)	u	u	-6	0	5	-6%
Cc1ccc(S(=O)(=O)N/N=C/c2cccc3nccnc23)cc1	13µM*	15µM*	5	-2	-6	1%
Cc1cc(=O)oc2ccc(OCC(=O)N(Cc3ccc(F)cc3)Cc3ccco3)cc12	23µM*	u	-62*	0	2	-17%
Oc1ccc(NC(=S)Nc2ccc(F)cc2)cc1	0%	u	-1	-13	1	2%
Cc1ccc(CNC(=O)Nc2cc(C(=O)NCc3cccc(F)c3)ccc2N2CCCC2)cc1	u	u	x	x	1	-5%
COc1ccccc1-c1cc(C(=O)Nc2cc(C)n(Cc3ccc(Cl)cc3)n2)no1	u	-17%	5	20	-7	115%
O=C(NC[C@@H]1CCCN2CCCC[C@H]12)c1cnn(-c2nccc(-c3ccco3)n2)c1C1CC1	4%[9.04 µM]	-4%	x	x	x	x
Cc1cc(C)n(S(=O)(=O)c2ccc(C)c(C)c2)n1	2%	20%	0	6	-9	-1%
O=C(CSc1nnc(C2CC2)n1C1CC1)c1ccc(Br)s1	4%	3%	-3	-65*	0	0%
CSc1ccc(CN(C)C(=O)CNC(=O)c2sc3ccccc3c2Cl)cc1	-8%	u	-7	4	17	-2%
COC(=O)c1ccc(COC(=O)c2[nH]c(C)c(C(C)=O)c2C)o1	10µM*	2.9µM*	39	0	2	0%
O=C1C=CC(=O)c2c(O)c(CO)c(CO)c(O)c21	2.1µM*	2.9µM*	-1	u	-3	-14%
COc1cc(O)c(C(CCN2CCCCC2)c2cc(OC)c(OC)c(OC)c2)c(OC)c1 (configuration not stated)	u	-24%	-26	-9	3	-4%
Fc1ccc(NC(=S)Nc2cccc(Cl)c2)cc1	u	u	-8	0	0	-1%
N=c1n(CCN2CCCC2)c2ccccc2n1CC(O)c1ccco1 (configuration not stated)	-26%	-13%	-26	14	-3	0%
CC(C)CCNC(=O)c1ccc2c(c1)N(Cc1ccccc1F)C(=O)c1ccccc1S2=O (configuration not stated)	u	21µM*	x	x	3	0%
COc1ccc(Nc2ccc3c(c2)=NC2(CCCCC2)[N+]=3[O-])cc1	2.6µM*	2.6µM*	-97*	-68*	0	-5%
Cc1cc(C)c2cc(CN(CCCN(C)C)C(=S)NCc3ccccc3)c(=O)[nH]c2c1	21µM*	u	-73*	2	-8	0%
Cc1ccccc1NC(=O)CCN1CCN(C/C=C/c2ccccc2)CC1	21µM*	u	u	-26	25	0%
SMILES	TDP1 cell CPT	DT40 TDP1 no CPT	IL1B secr inh	D3 antag	DRD3 agonist	ClpP mod
CCOc1ccc2nc(NC(=O)CS(=O)(=O)c3ccc(C)cc3)sc2c1	-14%	16µM*	17	122	38*	-6%
CC[C@@]1(C(=O)OC)N[C@H](CN(C)C(=O)Nc2ccc(C(F)(F)F)cc2)[C@@H]2C(=O)N(C)C(=O)[C@@H]21	-14%	-24%	16	15	10	2%
CCOc1ccc(Nc2sc(C(=O)c3cccc(OC)c3)c(N)c2S(=O)(=O)c2ccccc2)cc1	x	x	x	x	-5	-5%
CC1Sc2ccc(S(=O)(=O)CCC(=O)NC(C)c3ccccc3)cc2NC1=O (configuration not stated)	-17%	-5%	23	-11	-3	-3%
CCOc1ccc(C(C)=O)cc1N1C(=O)C2C3C=CC(O3)C2C1=O (configuration not stated)	6.5µM*	5.2µM*	-10	u	-30	1%
O=C(NCc1ccc(Cl)cc1)C1CCN(S(=O)(=O)c2ccccc2)CC1	u	u	u	-8	-8	-4%
CC1=C(c2ccc(C(C)C)cc2)S(=O)(=O)NC1=NCc1ccccc1Br	u	13µM*	x	x	-3	-3%
COc1ccc(Nc2nc3nonc3nc2N2CCCCC2)cc1	-2%	-17%	-4	-21	-7	x
O=C(NCC1Cc2cccc(-c3ncccn3)c2O1)C1CCCO1 (configuration not stated)	-4%[9.04 µM]	-21%	x	x	x	x
Cc1nn2c(NCc3ccccn3)cc(C(C)C)nc2c1-c1ccccc1	16µM*	u	0	-25	-10	4%
Cc1cccc(Cn2c(=O)c3c(nc4n3CCCN4Cc3ccccc3)n(C)c2=O)c1	u	11µM*	u	4	-2	-14%
COc1ccc(C(=O)NCc2nnc(SC)n2-c2ccccc2C)c(OC)c1OC	6%[9.04 µM]	-17%	x	x	x	x
O=C(CCOc1ccc(F)cc1)Nc1nccs1	2%	-1%	-1	0	5	x
COc1ccc(OC(C)c2nnc(N)s2)cc1 (configuration not stated)	-8%	0%	-11	-4	0	0%
